Screening data (PubChem BioAssay)
Sampled rows, rich in hits. Any-hit rate of the full collection: about 2.1%.
FUS yeast rescue – suppressors of FUS proteinopathy in yeast; 390,000 compounds, 0.24% hits; Potency, µM (highest dose often 76.6 µM), hits mostly activators; S. cerevisiae FUS-expressing, growth rescue, OD600, 24 h; note: nearly all actives have a fitted effect of over 55% in size
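FUS-expressing yeast, raffinose-pregrown, induced in 2% galactose minimal medium at OD 0.005; compounds in a dilution series, 24hr at 30C. Growth restoration read as absorbance at 600 nm. CP55940 positive control, DMSO negative.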
aSyn rescue – inhibitors of alpha-synuclein toxicity in yeast; Yeast expressing alpha-synuclein, growth rescue, BacTiter-Glo, 24 h; Potency, µM (doses to about 46.1 µM), hits mostly activators; 370,000 compounds, 0.14% hits; AID 652106; note: nearly all actives have a fitted effect of over 65% in size
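Galactose-induced alpha-syn yeast (OD600=0.02, raffinose-pregrown) + pinned cpd, 24 hr, 30 deg C; growth by BacTiter-Glo luminescence. Growth restoration scores as activation.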
Abeta rescue – compounds reversing amyloid beta toxicity in yeast; yeast expressing A-beta42, growth rescue, OD600, 48 h; response scale: 0% DMSO, 100% iron-clioquinol control; Potency, µM (top dose mostly 46.1 µM), usual class: activators; 410,000 compounds, 0.063% hits; note: nearly all actives have a fitted effect of over 55% in size
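Yeast A-beta toxicity model in growth medium with pinned compounds, 48 h at 30 C; growth read as absorbance at 600 nm. Normalized to FeCl3/clioquinol equimolar mix (positive) and DMSO (negative).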
TDP43 rescue – TDP-43 toxicity inhibition in yeast. TDP-43 expressing yeast growth rescue, BacTiter-Glo, 24 h. Potency, µM (highest dose often 46.1 µM), usual class: activators. AID 652104. 410,000 compounds, 1.8% hits; note: nearly all actives have a fitted effect of over 50% in size
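Yeast cells expressing TDP-43 under galactose induction are exposed to compounds for 24 hr at 30 deg C. BacTiter-Glo luminescence measures growth, so protective compounds score as activators.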
Of the large screens only hits and unclear results are named; the others gave an inactive call. Calls come from the whole dose curve; as a rule, active = well fitted curve in the direction sought with a large enough effect; inconclusive = small, poorly fitted or top-dose-only effect, or another doubt; inactive = no such curve, though single readings can be large; an effect the other way counts as inactive or inconclusive.

CCc1c(C)c2ccc3c(c2oc1=O)CN(Cc1ccccc1)CO3	aSyn rescue 4.5µM
COc1ccccc1NC(=O)Cc1ccc(-c2ccccc2)cc1	TDP43 rescue 16µM
c1ccc(OCCNc2ccn3nc(-c4ccco4)cc3n2)cc1	TDP43 rescue 16µM
CC1(C(=O)c2ccccc2)C2c3c(ccc4ccccc34)OC(=O)C21C(=O)N1CCOCC1 (stereo unspecified)	Abeta rescue inconclusive, TDP43 rescue 17.8µM
COc1ccc(CCNC(=O)c2ccc3c(c2)N(Cc2ccccc2Cl)C(=O)c2ccccc2S3)cc1OC	none (no result: aSyn rescue)
Cc1ccc(C(=O)C2=C(O)C(=O)N(Cc3cccnc3)C2c2ccc(Cl)cc2)o1 (stereo unspecified)	FUS yeast rescue 28µM
COC(=O)N1C(=O)[C@@](c2ccc(OC)cc2)(C(C)C)N1C(=O)OC	none
COC1=C[C@H](C(=O)NCc2ccccc2)[C@H](C)[C@@H](c2ccccc2)CC1=O	none (no result: aSyn rescue, Abeta rescue, TDP43 rescue)
COc1ccc(NC(=O)C2(C)CCN2C(=O)c2ccccc2CCc2ccccc2)cc1OC (stereo unspecified)	FUS yeast rescue inconclusive, TDP43 rescue 18µM
Cc1nc2cc(C(=O)N3CCN(C(=O)C(Cl)Cl)CC3)ccc2n1C1CCCC1	none (no result: aSyn rescue, Abeta rescue, TDP43 rescue)
Cn1c(Cc2cccs2)nnc1SCC(=O)Nc1ccc2cn[nH]c2c1	none (no result: aSyn rescue, Abeta rescue, TDP43 rescue)
Cc1ccc(CSCCNC(=O)CCSc2ccccc2)cc1	none
O=C(NNc1nc2c(F)cccc2s1)c1ccc(F)cc1	TDP43 rescue 10µM
O=S(=O)(Nc1ccc(C(O)(C(F)(F)F)C(F)(F)F)cc1)c1ccc(Cl)c2nonc12	TDP43 rescue 20µM
COc1cccc(/C=C/c2ccc3cccc(O)c3n2)c1OC	aSyn rescue 18µM, TDP43 rescue 14µM
CCOc1ccc(NC(=O)C(CC)n2nc(-c3ccc(C)c(C)c3)ccc2=O)cc1 (stereo unspecified)	none (no result: aSyn rescue)
COc1cc(NC(=O)Nc2ccc3c(c2)OCO3)cc(OC)c1OC	none
Cc1c(CC(=O)N2CCN(C(=O)C3COc4ccccc4O3)CC2)c(=O)oc2cc(O)cc(O)c12 (stereo unspecified)	FUS yeast rescue 18µM
COc1cc(C)ccc1Oc1ncnc(N)c1[N+](=O)[O-]	none
COc1cccc(/C=C/c2ccc3cccc(O)c3n2)c1	aSyn rescue 18µM, Abeta rescue inconclusive, TDP43 rescue inconclusive
COc1ccc(C(=O)Oc2ccc(=O)n(-c3ccccc3)n2)cc1	TDP43 rescue 14µM
COc1ccc2[nH]c(C)c(C(=O)CNc3nccs3)c2c1	none (no result: FUS yeast rescue, Abeta rescue, TDP43 rescue)
CN(C)CC(C(=O)c1ccccc1)c1ccccc1 (stereo unspecified)	none (no result: FUS yeast rescue)
CCOc1ccccc1CNCc1cccn1-c1nnc(N2CCN(c3ccccc3)CC2)s1	none (no result: aSyn rescue)
O=C(Nc1ccccc1)c1cc(C2CCCN(C(=O)OCc3ccccc3)C2)on1 (stereo unspecified)	TDP43 rescue 35µM
Cc1ccc(S(=O)(=O)c2nc(-c3cccs3)oc2SCC(=O)Nc2cc(C)cc(C)c2)cc1	none (no result: aSyn rescue)
Cc1cnn(-c2ccccc2)c1NC(=O)COCc1ccccc1	none (no result: aSyn rescue, Abeta rescue, TDP43 rescue)
COc1ccc(-c2nc(-c3ccccc3)c(-c3ccc(F)cc3)[nH]2)c(OC)c1C	none (no result: aSyn rescue)
COCCCNc1oc(-c2ccc(COc3ccccc3C)o2)nc1C#N	TDP43 rescue 16µM (no result: aSyn rescue)
Cc1cc2nc(-c3cccc(NC(=O)COc4ccc(C(C)C)cc4)c3)oc2cc1C	none (no result: aSyn rescue)
O=C(Nc1ccc(F)c(Cl)c1)C1CCCCC1	TDP43 rescue 18µM
O=C1Nc2ccccc2CCc2ccccc21	none
O=C(CSCC(=O)N1CCCCC1)Nc1nc(-c2cccs2)cs1	TDP43 rescue 32µM
COc1cccc(CNC(=O)CSc2c3c(nc4ccc(Cl)cc24)CCCC3)c1OC	TDP43 rescue inconclusive (no result: aSyn rescue)
CCC(NC(=S)NCc1ccc(F)cc1)c1ccc(C(C)C)cc1 (stereo unspecified)	Abeta rescue 7.1µM
NC(=O)C1CCN(C2CC(=O)N(c3cccc(F)c3)C2=O)CC1 (stereo unspecified)	TDP43 rescue inconclusive
O=C(Nc1ccccc1)C1Cc2c(-c3ccco3)ccnc2O1 (stereo unspecified)	aSyn rescue inconclusive, TDP43 rescue 25µM
Cc1ccc(N=Nc2ccc(O)c(/C=N\NC(=O)c3ccc(N)cc3)c2)cc1C	FUS yeast rescue 1.1µM
Cc1ccc(C(C)C)cc1OCC(=O)N/N=C/c1ccc2c(c1)OCCO2	TDP43 rescue 13µM
COCCN1Cc2cccc(C(=O)Nc3ccc(Cl)cc3Cl)c2C1=O	TDP43 rescue 15.8µM (no result: aSyn rescue)
CCCCNc1oc(-c2ccc(COc3ccccc3C)o2)nc1C#N	none (no result: aSyn rescue)
O=C(CSc1nc2c([nH]c3ccccc32)c(=O)n1-c1ccc(F)cc1)N1CCCCCC1	none
O=C(COc1ccccc1Cl)N1CCc2ccccc2C1	TDP43 rescue 13µM
O=C(CSc1nnc(-c2ccco2)n1Cc1ccco1)c1ccc([N+](=O)[O-])cc1	none (no result: aSyn rescue, Abeta rescue, TDP43 rescue)
COc1ccc2c(c1)CN1CN(Cc3ccc(F)cc3)S(=O)(=O)CC21 (stereo unspecified)	none (no result: aSyn rescue, Abeta rescue, TDP43 rescue)
O=C(Nc1ccccc1N1CCOCC1)c1cc2c(s1)CCCCC2	TDP43 rescue 7.9µM
COc1ccc(C2C(C(=O)Nc3ccc(F)cc3)CCC(=O)N2c2ccc(OC)cc2)cc1 (stereo unspecified)	none (no result: aSyn rescue, Abeta rescue, TDP43 rescue)
COC(=O)c1ccc(NCc2cc(O)ccc2O)cc1O	none (no result: FUS yeast rescue)
Cc1oc2c(c1C(=O)O)C(=O)c1ccccc1C2=O	none
O=C(NCCc1ccccc1)c1ccc(Cl)cc1[N+](=O)[O-]	TDP43 rescue 11µM
Cc1cc2nnc(SCc3ccc(F)cc3)n2c2ccccc12	TDP43 rescue 35µM
CCc1nn(C(C)C(=O)N2CCN(c3ccc(OC)cc3)CC2)c(=O)c2cc3occc3n12 (stereo unspecified)	TDP43 rescue 32µM
COc1ccc(OC(F)(F)F)cc1CC1(C)C(=O)Nc2ccc(S(=O)(=O)NC3CCCCC3)cc21 (stereo unspecified)	FUS yeast rescue 32µM
Cc1[nH]c(-c2ccc(F)cc2)cc1C(=O)N1CCN(c2ccc(Cl)cc2)CC1	aSyn rescue inconclusive, TDP43 rescue 16µM
CC(=O)c1cccc(-c2ccnc3c2CC(C(=O)Nc2ccc(Cl)c(C(F)(F)F)c2)O3)c1 (stereo unspecified)	TDP43 rescue 16µM
Cc1onc(-c2c(F)cccc2Cl)c1C(=O)c1ccc(F)cc1	TDP43 rescue 12.6µM
CCc1ccc(-c2nc(CN3CCC(C(=O)NCc4ccc(F)cc4)CC3)c(C)o2)cc1	TDP43 rescue 2µM (no result: aSyn rescue)
COc1ccc(NC(=O)C2Cc3c(-c4cccc(NC(C)=O)c4)ccnc3O2)cc1 (stereo unspecified)	none
OC(c1ccccc1)(c1ccccc1)C1CCN(CCCNc2cccc(Br)c2)CC1	none (no result: aSyn rescue, Abeta rescue, TDP43 rescue)
CC(C)(C)OC(=O)NCCCC[C@H](NC(=O)c1[nH]cnc1C(=O)Nc1ccc(Cl)cc1)C(=O)OC(C)(C)C	FUS yeast rescue 15.8µM
O=C(OCn1ncc(Br)c(Br)c1=O)c1ccc(F)cc1	TDP43 rescue inconclusive
CC(C)(C)c1ccc(C(=O)NCCc2csc(-c3ccc(Cl)cc3)n2)cc1	none (no result: aSyn rescue)
Cc1ccc(-c2nc(C3CCCN(S(=O)(=O)c4ccc(Cl)s4)C3)no2)cc1 (stereo unspecified)	none (no result: aSyn rescue, Abeta rescue, TDP43 rescue)
CCOC(=O)c1c(C)oc2c1C(=O)c1ccccc1C2=O	TDP43 rescue 3.16µM
O=C(N/N=C/C(Br)=C/c1ccccc1)C1CC1	TDP43 rescue 22µM
CC[N+](C)(C)c1ccc(/C=C/c2ccc3ccccc3n2)cc1	none (no result: FUS yeast rescue, Abeta rescue, TDP43 rescue)
